ELG1 genotox: qHTS screen for small molecules that induce genotoxicity in human embryonic kidney (HEK293T) cells expressing luciferase-tagged ELG1. HEK293T ELG1-luciferase reporter, luminescence, 16 h. Potency, µM (series often up to 46 µM), without a hit: at the highest dose activity change, positive = activation, usual class: activators. actives 1.3% (n = 330,000). AID 504466, 2011; further: % of control where 0% means no effect; nearly all actives have a fitted effect of over 60% in size
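Quantitative HTS format in 1536-well plates. HEK293T ELG1-luciferase reporter cells receive test compound and are incubated 16 hr at 37 °C, 5% CO2; ONE-Glo added, 30 min room temperature, then luminescence read.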
NPC1 prom act: qHTS Assay for NPC1 Promoter Activators; AID 485313, 2010; Potency, µM (series often up to 9.22 µM), for inactives: at the top dose activation, hits mostly activators; actives 2.4% (n = 320,000); Huh7 NPC1 promoter luciferase reporter, 24 h; further: % of control where 0% means no effect; nearly all actives have a fitted effect of over 60% in size
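NPC1 promoter–luciferase Huh7 cells; 24 h compound; luminescence.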
Rab9 promoter act: qHTS Assay for Rab9 Promoter Activators. Huh7 Rab9 promoter-luciferase reporter, luminescence, 24 h. Potency, µM (top dose mostly 9.22 µM), for inactives: at the top dose activation, negative = inhibition, actives largely listed as activators. actives 2.8% (n = 320,000); further: % of control where 0% means no effect; nearly all actives have a fitted effect of over 60% in size
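Huh7 reporter line, Rab9 promoter upstream of luciferase. Compound exposure 24 h at 37 °C in reduced-serum medium with 10% FBS. Read-out: luminescence.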
SMN2 splice up: qHTS Assay for Enhancers of SMN2 Splice Variant Expression. HEK293 SMN2-luciferase splicing reporter, luminescence, 30-36 h. Potency, µM (highest dose often 46.1 µM), for the others: top-dose activity change, positive = activation, most hits filed as activators. actives 2.8% (n = 210,000). AID 1458, 2008; further: % of control where 0% means no effect; nearly all actives have a fitted effect of over 55% in size
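qHTS luciferase splicing reporter: luminescence rises when SMN2 exon 7 is included in transfected HEK293 cells. Compound exposure lasted 30-36 h at 37C, with 4.5 mM final sodium butyrate as control, followed by a ONE-Glo read.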
FLuc modulator: qHTS profiling assay for firefly luciferase inhibitor/activator using purifed enzyme and Km concentrations of substrates (counterscreen for miR-21 project) | Luciferin 4-monooxygenase (Photinus pyralis), P08659 | purified FLuc, Km substrates, luminescence inhibition | Potency, µM (series often up to 57.5 µM), for inactives: at the highest dose activity change, negative = inhibition, usual class: inhibitors | actives 6.9% (n = 360,000) | AID 588342, 2011;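 further: plate controls were vehicle for no effect and reference inhibitor for full effect; nearly all actives have a fitted effect of over 55% in size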
Target sequence (P08659 whole entry, looked up): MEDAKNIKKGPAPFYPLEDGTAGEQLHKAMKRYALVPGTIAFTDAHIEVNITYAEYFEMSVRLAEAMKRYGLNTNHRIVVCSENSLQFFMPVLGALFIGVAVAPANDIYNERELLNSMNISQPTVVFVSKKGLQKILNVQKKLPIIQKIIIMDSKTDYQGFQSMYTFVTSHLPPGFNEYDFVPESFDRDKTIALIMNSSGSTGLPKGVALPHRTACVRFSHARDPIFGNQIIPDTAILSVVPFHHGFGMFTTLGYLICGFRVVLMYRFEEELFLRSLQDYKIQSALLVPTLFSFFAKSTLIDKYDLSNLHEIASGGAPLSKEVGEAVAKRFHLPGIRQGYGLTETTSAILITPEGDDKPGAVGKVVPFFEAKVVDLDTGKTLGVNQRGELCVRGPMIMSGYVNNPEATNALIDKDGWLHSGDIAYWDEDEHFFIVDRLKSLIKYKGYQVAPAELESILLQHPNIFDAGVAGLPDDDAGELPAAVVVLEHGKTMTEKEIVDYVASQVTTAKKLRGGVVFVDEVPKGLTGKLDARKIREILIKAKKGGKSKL
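Purified P. pyralis luciferase (10nM final) with 10uM D-luciferin and 10uM ATP (Km levels) in 50mM Tris acetate pH 7.5, 10mM Mg acetate, 0.01% Tween-20, 0.05% BSA; qHTS 6-point titration, ~60 µM downward; luminescence read.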
p53 reactivation: qHTS assay for re-activators of p53 using a Luc reporter | Potency, µM (doses to about 92.2 µM), for the others: at the highest dose activity change, positive = activation, actives largely listed as activators | AID 504706, 2011 | actives 0.063% (n = 320,000) | H1299 p53-A138V BP100-luciferase reporter, luminescence, 24 h; further: % of control where 0% means no effect; nearly all actives have a fitted effect of over 45% in size
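p53-null H1299 cells stably carrying temperature-sensitive p53-A138V and a BP100-luciferase reporter were pinned with compounds (4-point, 1:5 series) and held 24 hrs at 37 deg C. Luminescence was read 10 min after detection reagent.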
Starred values were filed as active, the others as inactive; ? = inconclusive; nt = no result shown; ! = a repeat was not active; [ ] = another dose, or the depositor's remark. An excerpt weighted towards active compounds, which were near 7.3% of everything screened. The call rests on the fitted dose curve; in most records, active means well fitted curve in the direction sought with a large enough effect; inconclusive means small, poorly fitted or top-dose-only effect, or another doubt; inactive means no such curve, though single readings can be large; an effect the other way counts as inactive or inconclusive. Potency means the concentration at half of the fitted maximal effect.

SMILES | ELG1 genotox | NPC1 prom act | Rab9 promoter act | SMN2 splice up | FLuc modulator | p53 reactivation
COc1ccc(C2c3c(-c4ccccc4)n[nH]c3C(=O)N2c2ccc(C(=O)O)cc2)cc1 (stereo not drawn) | 8.3% | -6.2% | -0.8% | nt | 16.9µM* | 3.0%
CC(=O)N1N=C(c2ccccc2)CC1c1ccc2c(c1)OCO2 (stereo not drawn) | 4.5% | 0.4% | 0.9% | nt | -6.4% | 15.7%
O=C(N/N=C/c1ccc(-n2ccnc2)cc1)c1cccs1 | ? | ? | ? | nt | 12µM* | 22.0%
CCOC(=O)CCCNC(=O)N1CCc2nc(-c3ccc(OC)cc3C)c3c(c2C1)CO[C@@H](c1ccccc1)C3 | nt | nt | nt | -4.3%[9.22 µM] | nt | nt
Cc1ccc(C)c(OCc2cc(C(=O)N3CC[C@H](O)C3)no2)c1 | ? | 29.6% | 2.51µM* | nt | 12µM* | 23.4%
COc1cccc(CN2C(=O)CN(C3CCCCC3)C(=O)C2c2ccc(OC)c(OC)c2)c1 (stereo not drawn) | nt | nt | nt | nt | -4.6% | nt
Cc1ccc(-n2ncc(Cl)c2C(=O)NCc2ccccc2)cc1 | ? | ? | ? | nt | 10.7µM* | 7.6%
COCCNC(=O)CSc1n[nH]c(=O)n1CCc1ccccc1 | 2.2% | -5.9% | -9.6%[1.84 µM] | nt | -2.7% | -0.9%
Cc1ccc(N(C)C(=O)CCS(=O)(=O)c2cc3c(cc2Cl)NC(=O)CO3)cc1 | 0.6% | 1.0% | 1.5% | nt | 1.69µM*! | 1.4%
Nn1c(CSc2ccccn2)nc2ccccc2c1=O | ? | 3.98µM* | ? | 11.2µM* | 19µM* | ?
Cc1ccccc1Nc1nc(N)nc(COC(=O)c2cccn2C)n1 | 16.4µM* | 3.55µM* | ? | 11.2µM* | 16.9µM* | ?
CSc1ncc(Cl)c(C(=O)Nc2ccc(S(=O)(=O)N3CCC(C)CC3)cc2)n1 | nt | nt | nt | -55.8% | -2.6% | nt
Cc1cccc(-c2nc3cc(NC(=O)c4ccc(OCC(C)C)cc4)ccc3o2)c1 | nt | nt | nt | 5.7% | -4.9% | nt
COc1ccccc1C(=O)COC(=O)c1cccc(-n2cnnn2)c1 | 4.3% | 1.0% | 12.9% | nt | -3.1% | ?
COc1ccc(F)cc1S(=O)(=O)Nc1cccc(-c2ccc(N3CCC(C)CC3)nn2)c1 | nt | nt | nt | nt | 5.36µM* | nt
COc1ccc(NC(=O)Nc2ccc3nonc3c2)cc1 | 2.9% | ? | 3.55µM* | nt | ? | 9.6%
c1ccc2c(C3=NNC(=NC4CC4)SC3)c[nH]c2c1 | ? | ? | 0.631µM* | 2µM* | 1.51µM* | ?
Cn1cccc1C(=O)NCCc1ccc(Cl)cc1 | ? | 2.82µM* | 2.51µM* | nt | 15.1µM* | 23.5%
CCOc1ccc(NC(=O)c2cc(=O)c3cc(CC)ccc3o2)cc1 | nt | nt | nt | 5.4% | 1.3% | nt
Cc1occc1C(=O)N/N=C/C(Br)=C\c1ccccc1 | ? | 2.51µM* | 0.891µM* | nt | 2.13µM* | ?
CCN(CC)c1ccc(C=C2C(=O)OC(c3ccccc3)OC2=O)cc1 (stereo not drawn) | -8.7% | -2.1% | -1.0% | -3.0% | 12µM* | -1.0%
Cc1cc(Br)ccc1S(=O)(=O)n1ccnc1C | -0.7% | -1.2% | -4.7% | 7.9% | ? | -0.7%
CCOC(=O)/C(=C/c1ccc(OC(=O)c2ccncc2)cc1)C(C)=O | 2.6% | -4.0% | 0.8% | 4.5% | -13.0% | 0.0%
COc1ccc(-n2ccnc(NCc3ccc(Cl)cc3)c2=O)cc1 | nt | nt | nt | nt | 1.2% | nt
Cc1ccc(C(=O)N/N=C/c2ccc(S(=O)(=O)O)o2)c(Cl)c1 | -0.1% | -2.4% | -19.6% | 9.2% | 15.1µM* | -3.5%

Screens from PubChem.
